This passage reports Z-AUC, activity, negative = inhibition and Potency results from PubChem BioAssay (NCATS).

A short description of test [1]: qHTS drug screen for cell cycle checkpoint inhibitors in PARPi-resistant BRCA-mutant ovarian cancer cell lines. (AID 1963452; calls by dose curve). To be noted: PEO1/OlaR viability, CellTiter-Glo luminescence, 96 h, stronger effect = lower value. In outline:
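PEO1, PEO4 and PEO1/OlaR ovarian cancer cells, 600 per well, exposed 96 h at 37C to a dilution series. Viability read by CellTiter-Glo luminescence, normalized to DMSO and empty wells; activity summarized as Z-AUC.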
(In qHTS, concentration-response curves come from the screen itself.)

A short description of test [2]: qHTS profiling for inhibitors of Plasmodium falciparum proliferation (AID 504749). Also: nearly all actives have a fitted effect of over 60% in size. Also: potency is read from the fitted curve at half-maximal effect.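 As to activity, negative = inhibition: 0% = DMSO vehicle and full inhibition = artemisinin control.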 Particulars: P. falciparum in erythrocytes, SYBR Green DNA, 72 h. In outline: (§1)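 Three-day growth assay of blood-stage parasites in erythrocytes (0.3% parasitemia, 2.5% hematocrit) at 37 C, 5% CO2, quantified by SYBR Green DNA staining after overnight detergent lysis.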
The test system of the next test is 3D7. The test is described as above. Particulars: P. falciparum in erythrocytes, SYBR Green DNA, 72 h; series mostly up to 28.7 µM. In outline:
as §1

A further test deals with 7G8. The description is as above. To be noted: P. falciparum in erythrocytes, SYBR Green DNA, 72 h; series mostly up to 28.7 µM. In short, it runs like this:
as §1

For the next test, the system named is AA1029. The test is described as above. To be noted: P. falciparum in erythrocytes, SYBR Green DNA, 72 h; series mostly up to 28.7 µM. In short, it runs like this:
as §1

The test system of the next test is AS120. The description is as above. To be noted: P. falciparum in erythrocytes, SYBR Green DNA, 72 h; series mostly up to 28.7 µM. In short, it runs like this: as §1
The test system of another test is ATS189. The test is described as above. Particulars: P. falciparum in erythrocytes, SYBR Green DNA, 72 h; series mostly up to 28.7 µM. In short, it runs like this: as §1
The next test concerns ATS95. The test is described as above. To be noted: P. falciparum in erythrocytes, SYBR Green DNA, 72 h; series mostly up to 28.7 µM. In outline:
as §1

Another test deals with C2A. The description is as above. Particulars: P. falciparum in erythrocytes, SYBR Green DNA, 72 h; series mostly up to 28.7 µM. In outline:
as §1

Another test has as its system CP185. Described as above. To be noted: P. falciparum in erythrocytes, SYBR Green DNA, 72 h; series mostly up to 28.7 µM. In short, it runs like this:
as §1

The test system of a further test is CP191. The test is described as above. Particulars: P. falciparum in erythrocytes, SYBR Green DNA, 72 h; series mostly up to 28.7 µM. In short, it runs like this:
as §1

A further test relates to CP192. The description is as above. Particulars: P. falciparum in erythrocytes, SYBR Green DNA, 72 h; series mostly up to 28.7 µM. In outline:
as §1

A further test deals with CP194. The test is described as above. To be noted: P. falciparum in erythrocytes, SYBR Green DNA, 72 h; series mostly up to 28.7 µM. In short, it runs like this:
as §1

For the next test, the system named is CP201. The description is as above. To be noted: P. falciparum in erythrocytes, SYBR Green DNA, 72 h; series mostly up to 28.7 µM. In outline:
as §1

In the next test the test system is CP211. The test is described as above. Particulars: P. falciparum in erythrocytes, SYBR Green DNA, 72 h; series mostly up to 28.7 µM. In outline:
as §1

The next test relates to CP217. Described as above. To be noted: P. falciparum in erythrocytes, SYBR Green DNA, 72 h; series mostly up to 28.7 µM. In short, it runs like this: as §1
For another test, the system named is CP215. The test is described as above. Particulars: P. falciparum in erythrocytes, SYBR Green DNA, 72 h; series mostly up to 28.7 µM. In short, it runs like this: as §1
The test system of the next test is CP203. The test is described as above. Particulars: P. falciparum in erythrocytes, SYBR Green DNA, 72 h; series mostly up to 28.7 µM. In short, it runs like this:
as §1

Where [3] appears, read: measured here: PEO1 parental Z-AUC.
Setting [4] is: at 28.7 µM (top of the series), parasite line A.
[5] abbreviates: at 28.7 µM (top of the series), parasite line B.

Results filed as inconclusive are left out. Calls of active or inactive are those of the source. Unless noted, calls follow the shape of the dose curve; as a rule, active = well fitted inhibition curve with a large enough effect; inconclusive = small, poorly fitted or top-dose-only effect; inactive = flat fitted curve, though single readings scatter.

Take `C[Se]CCC(N)C(=O)O` (configuration not stated): the Z-AUC is 0.282 (inactive) in test [1], 1.03 in [1] (setting [3]) and 1.31 in test [1] (measured here: PEO4 Z-AUC). Further, the activity, negative = inhibition in test [2] (setting [4]) is 6.19% (inactive); in test [2] (setting [5]), -13.4% (inactive). For the same compound, the Potency result in the test with 3D7, in the test on 7G8, in the test with AA1029, in the test with AS120, with ATS189 and in the test on ATS95 was “inactive” throughout. The Potency entry with C2A, with CP185, in the test with CP191, in the test with CP192, with CP194 and in the test with CP201 was “inactive” in each case. Further, the Potency result with CP211 and with CP217 was “inactive” in each case.

As to `CC(S)C(=O)NCC(=O)O` (configuration not stated), the figures for the Z-AUC in test [1], in [1] (setting [3]) and in test [1] (measured here: PEO4 Z-AUC) were -0.465 (inactive), 0.365 and 0.0416, respectively. Besides, the activity, negative = inhibition in test [2] (setting [4]) was 5.37% (inactive); in test [2] (setting [5]), 13.7% (inactive). Also, the Potency result in the test with 3D7, in the test on AA1029, in the test with AS120, with ATS189, with ATS95 and in the test with C2A was “inactive” throughout. The Potency result in the test with CP185, in the test with CP191, in the test with CP192, with CP194, with CP201 and in the test on CP211 was “inactive” throughout. Besides, the Potency result with CP215 and with CP217 was “inactive” in each case.

For the compound `O=C(O)c1cccc(-c2noc(-c3ccccc3F)n2)c1`, the Z-AUC in test [1] is 0.225 (inactive); in test [1] (setting [3]), 0.852; in test [1] (measured here: PEO4 Z-AUC), 1.3. In addition, the activity, negative = inhibition is -1.01% (inactive) in test [2] (setting [4]) and 10.4% (inactive) in test [2] (setting [5]). For the same compound, the Potency result in the test with 3D7, in the test with 7G8, with AA1029, in the test on AS120, with ATS189 and with ATS95 was “inactive” throughout. Moreover, the Potency result in the test with C2A, in the test with CP185, with CP191, with CP192, in the test with CP194 and in the test with CP201 was “inactive” in each case. Further, the Potency result in the test on CP203, in the test on CP211, in the test on CP215 and in the test on CP217 was “inactive” throughout.

For the compound `Clc1ccc(C(Cn2ccnc2)OCc2ccsc2Cl)c(Cl)c1` (configuration not stated), the figures for the Z-AUC in test [1], in test [1] (setting [3]) and in test [1] (measured here: PEO4 Z-AUC) were -0.189 (inactive), -0.0624 and 0.0924, respectively. For the same compound, the Potency in test [2] (parasite line A) is 2.82 µM (active); in test [2] (parasite line B) it was 2.82 µM (active); with 3D7 it was 2.51 µM (active); in the test with 7G8, 0.447 µM (active); in the test on AA1029, 7.94 µM (active); in the test on AS120 it was 1.12 µM (active). The Potency with ATS189 was 6.31 µM (active); in the test on ATS95, 7.08 µM (active); in the test on CP185, 7.94 µM (active); in the test with CP191, 7.08 µM (active); in the test on CP192, 16.9 µM (active); with CP194, 8.49 µM (active). The results for the Potency in the test on CP211, in the test with CP215 and in the test on CP217 were 13.5 µM (active), 6.01 µM (active) and 5.01 µM (active), respectively.

For `O=C(NC(Cc1cc(=O)[nH]c2ccccc12)C(=O)O)c1ccc(Cl)cc1` (configuration not stated), the Z-AUC was -0.00865 (inactive) in test [1], 0.872 in test [1] (setting [3]) and 1.04 in test [1] (measured here: PEO4 Z-AUC). In addition, the activity, negative = inhibition was 1.94% (inactive) in [2] (setting [4]) and -14.9% (inactive) in test [2] (setting [5]). In addition, the Potency result with 3D7, in the test with 7G8, in the test on AA1029, in the test with AS120, in the test on ATS189 and in the test on ATS95 was “inactive” in each case. Also, the Potency entry in the test on C2A, with CP185, with CP191, in the test with CP192, in the test with CP194 and in the test with CP201 was “inactive” each time. Also, the Potency result in the test with CP203, in the test on CP211, in the test on CP215 and with CP217 was “inactive” throughout.

With `Oc1ccc(OCc2ccccc2)cc1`, the values for the Z-AUC in test [1], in test [1] (setting [3]) and in test [1] (measured here: PEO4 Z-AUC) were 0.481 (inactive), 0.491 and 0.0323, respectively. Moreover, the activity, negative = inhibition was -21.7% (inactive) in [2] (at 12.8 µM (top of the series), parasite line A) and -19.8% (inactive) in test [2] (at 12.8 µM (top of the series), parasite line B). Further, the Potency entry with 7G8, in the test on AA1029, with AS120, with ATS189, with ATS95 and in the test on C2A was “inactive” each time. Further, the Potency result in the test with CP185, in the test with CP191, in the test on CP192, with CP194, in the test on CP201 and with CP211 was “inactive” each time. The Potency result in the test with CP215 and with CP217 was “inactive” in each case.
